Pf Dd2 inh: qHTS Primary assay for Inhibitors of Plasmodium falciparum Dd2 growth in vitro; P. falciparum Dd2 growth, SYBR Green, 72 h; Potency, µM (highest dose often 28.9 µM), without a hit: at the top dose activity, negative = inhibition, hits mostly inhibitors; hit rate 4.3% among 120,000; active = well fitted inhibition curve with a large enough effect;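 also: plate controls were DMSO vehicle for no effect and reference drug for full effect; nearly all actives have a fitted effect of over 65% in size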
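Readout: SYBR Green fluorescence, 485 nm excitation, 535 nm emission, after ~16 h lysis at 37C. Before that, Dd2-infected red cells (2.5% hematocrit) grew 72 h with compound, 29 uM top final concentration.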
An asterisk follows results filed as active; i = inactive; [ ] = another dose, or the depositor's remark. The full list was thinned out, with hits kept by preference. Potency is read from the fitted curve at half-maximal effect.

SMILES	Pf Dd2 inh
Cc1nn(C)c(C)c1S(=O)(=O)N1CCC(c2noc(C3CC3)n2)C1 (stereo unspecified)	30.1%[5.79 µM]
COc1cccc(N2C(=O)NC(=NC3CCCC3)C23CCN([S+](=O)([O-])c2ccccc2)C3)c1 (stereo unspecified)	10.4%
COc1cccc(CNC(=O)c2c[nH]c3ncccc23)c1	-9.7%[44.1 µM]
COc1ccc(CNC(=O)c2ccc3c(c2)N(Cc2ccccc2)C(=O)c2ccccc2S3=O)cc1 (stereo unspecified)	43.9%
Cc1ccc2oc(C(=O)N3CCC(c4nc5ccccc5s4)CC3)c(C)c2c1	31.1%
O=C(C1CC1)N1CCN(Cc2ccccc2)CC(O)C1 (stereo unspecified)	11.3%
CS(=O)(=O)N1CCC(C2CCN(C(=O)NCc3ccco3)C2)CC1 (stereo unspecified)	3.2%
Cc1ccc2c(c1)N(C(=O)Cn1ccn3nc(-c4ccc(F)cc4)c(CO)c3c1=O)CCO2	i
CC(C)c1cc(NCC2CCCCCN2)nc(N)n1 (stereo unspecified)	16.1%
Cn1nc(-c2ccc(F)cc2)cc1[C@H]1CN2CC[C@H]1C[C@@H]2COC(=O)Nc1cccc(C(F)(F)F)c1	-19.3%
Cn1ccnc1CNCC1(COc2cnccn2)C[C@@H](O)[C@@H](O)C1 (stereo partly specified)	15.2%
COc1ccc(-c2ccnc3nc(C4CC4)nn23)cc1	-1.1%
Cc1c(C(=O)N2CCC(c3nc4ccccc4s3)CC2)oc2cc(Br)ccc12	-18.5%
COc1ccc(NC(=O)[C@@H]2C[C@H](c3ccc(F)cc3)N(Cc3csc(C)n3)C2)cc1	-13.6%[44.1 µM]
Cc1ccccc1CN1Cc2nc(-c3cnn(Cc4ccccc4)c3)ccc2OCC1=O	-39.9%[44.1 µM]
CCOC(=O)c1cc(-c2ccccc2)n(CCC(=O)NCCc2cccc(C)c2)c1C	-2.6%
Cc1ccc(-n2c(C3CCN(C(=O)Cc4ccc(Cl)cc4)CC3)n[nH]c2=O)cc1	12.6µM*
CN1C[C@@H](NC(=O)Nc2ccc(F)cc2F)C[C@H]1c1nc(-c2ccncc2)no1	i
COc1ccc(C(=O)Nc2nc3n(n2)C(c2ccccc2)C=C(c2ccccc2)N3)cc1 (stereo unspecified)	i
CCOc1ccc(/C=C/c2nc3ccccc3n2S(=O)(=O)c2cccc(Cl)c2)cc1	3.55µM*
COCCNC(=O)C[C@@H]1c2nc(NC(=O)c3ccco3)sc2C[C@@H]2[C@](C)(CO)[C@H](O)CC[C@]21C	i
O=C(NC1CCN(c2cc(-c3ccccc3)[nH]n2)C1)c1ccc2cc[nH]c2c1 (stereo unspecified)	-23.5%
Cn1ncc(N2CCCC(CC(=O)NCCc3ccccc3)C2)cc1=O (stereo unspecified)	i
C[S+](=O)([O-])N1C[C@H](C(=O)N2CCN(c3ccccn3)CC2)C[C@@H]1c1ccc(F)cc1	i
COc1ccc(NC(=O)CCCSc2nc(-c3ccco3)cc(C(F)(F)F)n2)c(OC)c1	i
SMILES	Pf Dd2 inh
COc1ccccc1-c1cc(C(=O)N2CCOCC2)nn2cccc12	-0.4%
Cc1ccccc1C(=O)N1CC(c2nc(CCc3ccccc3)no2)C1	-19.0%
Cc1cnc(NC(=O)c2ccc3c(c2)OCCN(C2CCC2)C3)s1	i
O=C(Cc1ccc(Cl)cc1)Nc1cccc(-c2nnc3n2CCCC3)c1	i
CCOC(=O)c1cc(-c2ccccc2)n(CCC(=O)Nc2ccc(Cl)c(C(F)(F)F)c2)c1C	2.82µM*
Cc1cnc(C2CCC2)n1CCN	-6.5%
O=C(O)Cn1nc(C2CC2)nc1CCCN1CCCC1=O	-1.7%
O=C(CCc1nc(C2CCOC2)no1)NC1CCCCCCC1 (stereo unspecified)	23.2%
COc1cccc(CN2C(=O)c3ccccc3Sc3ccc(C(=O)NCCc4ccc(Cl)cc4)cc32)c1	11.2µM*
CCc1cccc(CC)c1NC(=O)C1CCC(CNS(=O)(=O)c2cccc3nsnc23)CC1 (stereo unspecified)	3.16µM*
C=C[C@H]1CN2CC[C@H]1C[C@@H]2CNC(=O)c1ccc(N(C)C)cc1	-5.1%[44.1 µM]
CO[C@H]1C[C@@H](O)C12CCN(C(=O)c1oc(COc3ccccc3)cc1C)CC2	-17.1%
Cc1ccc(-c2cn(C3CN(C(=O)C(C)CN4CCOCC4)C3)nn2)cc1 (stereo unspecified)	-15.1%
Cc1nc(C)c(C(=O)N2CC(C)(C)C(C)(O)C2)s1 (stereo unspecified)	-19.6%
COc1cc(NC(=O)CN2C(=O)c3ccccc3Sc3ccc(C(=O)N4CCCC4)cc32)cc(OC)c1	7.94µM*
NC(=O)C1CCN(C(=O)c2ccc3c(c2)N(Cc2cccc(Cl)c2)C(=O)c2ccccc2S3=O)CC1 (stereo unspecified)	i
Cc1noc([C@@H](C)NC(=O)C2CCCCC2)c1C(=O)O	5.8%[44.1 µM]
COc1ccc2cc1Nc1ccc(cc1)C[C@H](NCc1ccc(C)o1)C(=O)N(C)[C@@H](C(=O)NCc1ccccc1)C2	0.891µM*
O=C(c1ccc2c(c1)OCO2)N1CCCC(n2cc(-c3nc(-c4ccccc4)no3)nn2)C1 (stereo unspecified)	i
CCc1nc(-c2c3n(c(=O)n(Cc4ccccc4OC)c2=O)CCCCC3)no1	i
CCOC(=O)c1cnc2ccc(Cl)cc2c1Nc1ccc(N2CCOCC2)cc1	8.91µM*
O=C(c1ccc2c(c1)N(Cc1cccc(Cl)c1)C(=O)c1ccccc1S2(=O)=O)N1CCCCCC1	-29.0%
CC(C)N1C(=O)C2(CCCCC2)C1C(=O)NCCCN1CCN(c2ccccc2)CC1 (stereo unspecified)	-15.0%
CCOC(=O)C1(Cc2cccc(Cl)c2)CCCN(C(=O)c2csc(C(C)=O)c2)C1 (stereo unspecified)	i
COC[C@@H]1CN(Cc2cccc(OC)c2OC)C[C@H]1C(=O)NC1CC1	4.4%
SMILES	Pf Dd2 inh
CN1CCN(C(=O)Cc2c[nH]c3ncc(-c4cccc(Cl)c4)cc23)CC1	i
C#C[C@H]1CN2CC[C@H]1C[C@@H]2CNS(=O)(=O)c1ccc(OC)cc1	3.16µM*
CCOC(=O)c1cnc2ccc(C)cc2c1Nc1ccc(N(CC)CC)cc1	4.47µM*
O=S1(=O)NCC2(CCCN(Cc3cccnc3)C2)Oc2ncccc21 (stereo unspecified)	5.7%
FC(F)(F)c1ccc(N2C3CCC2CN(Cc2cccc(-c4cccnc4)c2)C3)cc1	11.2µM*
CN1CCN(C(=O)Cc2c[nH]c3ncc(-c4ccc5c(c4)OCO5)cc23)CC1	-20.8%[44.1 µM]
CC1CCCCN1Cc1c(O)ccc2c(=O)c(-c3ccccc3Cl)c(C(F)(F)F)oc12 (stereo unspecified)	8.91µM*
COc1ncccc1-c1cc2c(ccn2CC2CCN(C)CC2)c(N2CCOCC2)n1	8.91µM*
O=C(NC1CCCCC1)c1ccc(N2CC3CC(C2)[C@H]2CCCC(=O)N2C3)nc1 (stereo partly specified)	i

Screens from PubChem BioAssay.
